# Laboratory results taken from the supplement of paper PMC8728848.
# Many of the other results were omitted from the sample, so the strongest signals are more common in it than they were.
# B1: CAA (Caragana arborescens) (protein)
# chain: VAVEFDTFDNPDWDPRTKHIGIDVNSIRSNKTTQWGFWNRQVADVDISYEASSKTLNVSLYYPGESYIVTDVVDLKDILPEWVRIGF
# Key:
# Assay in all cases: glycan array binding signal (z-score within array); higher = stronger binding
# Settings in all cases: glycan notation: IUPAC condensed, linker removed
# [1] = biological target: Fuc(a1-2)Gal(b1-3)GlcNAc(b1-2)Man(a1-3)[Fuc(a1-2)Gal(b1-3)GlcNAc(b1-2)Man(a1-6)]Man(b1-4)GlcNAc(b1-4)GlcNAc
# Outline: (§1)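 The binding signal is a Z-score computed within each array. Data were drawn from 3228 arrays in the Consortium for Functional Glycomics database, restricted to those with a known protein sequence. Scores were averaged over arrays of the same protein sequence at different concentrations or buffers, and over linkers, and negative values can be taken as non-binding.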
# [2] = biological target: Fuc(a1-2)Gal(b1-3)GlcNAc(b1-3)GalNAc
# Outline: as §1
# [3] = biological target: Fuc(a1-2)Gal(b1-3)GlcNAc(b1-3)[Fuc(a1-2)Gal(b1-3)GlcNAc(b1-6)]GalNAc
# Outline: as §1
# [4] = biological target: Fuc(a1-2)Gal(b1-3)GlcNAc(b1-3)[Gal(b1-4)GlcNAc(b1-6)]Gal(b1-4)Glc
# Outline: as §1
# [5] = biological target: Fuc(a1-2)Gal(b1-3)[Fuc(a1-4)]GlcNAc(b1-2)Man(a1-3)[Fuc(a1-2)Gal(b1-3)[Fuc(a1-4)]GlcNAc(b1-2)Man(a1-6)]Man(b1-4)GlcNAc(b1-4)[Fuc(a1-6)]GlcNAc(b1-4)[Fuc(a1-6)]GlcNAc
# Outline: as §1
# Fuc(a1-2)Gal(b1-4)GlcNAc = biological target: Fuc(a1-2)Gal(b1-4)GlcNAc
# Outline: as §1
# [6] = biological target: Fuc(a1-2)Gal(b1-4)GlcNAc(b1-2)Man(a1-3)[Fuc(a1-2)Gal(b1-4)GlcNAc(b1-2)Man(a1-6)]Man(b1-4)GlcNAc(b1-4)GlcNAc
# Outline: as §1
# [7] = biological target: Fuc(a1-2)Gal(b1-4)[Fuc(a1-3)]GlcNAc(b1-3)GalNAc
# Outline: as §1
# [8] = biological target: Fuc(a1-2)[Gal(a1-3)]Gal(b1-3)GlcNAc
# Outline: as §1
# [9] = biological target: Fuc(a1-2)[Gal(a1-3)]Gal(b1-3)GlcNAc(b1-2)Man(a1-3)[Fuc(a1-2)[Gal(a1-3)]Gal(b1-3)GlcNAc(b1-2)Man(a1-6)]Man(b1-4)GlcNAc(b1-4)GlcNAc
# Outline: as §1
# [10] = biological target: Fuc(a1-2)[Gal(a1-3)]Gal(b1-4)GlcNAc(b1-6)GalNAc
# Outline: as §1
# [11] = biological target: Fuc(a1-2)[GalNAc(a1-3)]Gal(b1-4)GlcNAc(b1-3)Gal(b1-4)GlcNAc(b1-3)Gal(b1-4)GlcNAc
# Outline: as §1
# [12] = biological target: Gal(b1-3)GalNAc(b1-3)Gal(a1-4)Gal(b1-4)Glc
# Outline: as §1
# [13] = biological target: Gal(b1-3)GlcNAc(b1-2)Man(a1-3)[Gal(b1-3)GlcNAc(b1-2)Man(a1-6)]Man(b1-4)GlcNAc(b1-4)GlcNAc
# Outline: as §1
# [14] = biological target: Gal(b1-3)GlcNAc(b1-2)Man(a1-3)[Gal(b1-3)GlcNAc(b1-2)Man(a1-6)]Man(b1-4)GlcNAc(b1-4)[Fuc(a1-6)]GlcNAc
# Outline: as §1
# [15] = biological target: Gal(b1-3)GlcNAc(b1-2)[Gal(b1-3)GlcNAc(b1-6)]Man(a1-6)[Gal(b1-3)GlcNAc(b1-2)Man(a1-3)]Man(b1-4)GlcNAc(b1-4)GlcNAc
# Outline: as §1
# [16] = biological target: Gal(b1-3)[Fuc(a1-4)]GlcNAc
# Outline: as §1
# Gal(b1-4)Gal = biological target: Gal(b1-4)Gal
# Outline: as §1
# [17] = biological target: Gal(b1-4)GlcNAc(a1-6)Gal(b1-4)GlcNAc
# Outline: as §1
# [18] = biological target: Gal(b1-4)GlcNAc(b1-2)Man(a1-3)[Gal(b1-4)GlcNAc(b1-2)Man(a1-6)]Man(b1-4)GlcNAc(b1-4)GlcNAc
# Outline: as §1
# [19] = biological target: Gal(b1-4)GlcNAc(b1-2)Man(a1-3)[GlcNAc(b1-4)][Gal(b1-4)GlcNAc(b1-2)Man(a1-6)]Man(b1-4)GlcNAc(b1-4)GlcNAc
# Outline: as §1
# [20] = biological target: Gal(b1-4)GlcNAc(b1-2)Man(a1-6)[GlcNAc(b1-2)Man(a1-3)]Man(b1-4)GlcNAc(b1-4)GlcNAc
# Outline: as §1
# [21] = biological target: Gal(b1-4)GlcNAc(b1-2)[Gal(b1-4)GlcNAc(b1-4)]Man(a1-3)[GlcNAc(b1-4)][Gal(b1-4)GlcNAc(b1-2)Man(a1-6)]Man(b1-4)GlcNAc(b1-4)GlcNAc
# Outline: as §1
# GalNAc6S(b1-4)GlcNAc = biological target: GalNAc6S(b1-4)GlcNAc
# Outline: as §1
# GlcA(b1-6)Gal = biological target: GlcA(b1-6)Gal
# Outline: as §1
# [22] = biological target: GlcNAc(a1-4)Gal(b1-4)GalNAc
# Outline: as §1
# [23] = biological target: GlcNAc(b1-2)Man(a1-3)[GlcNAc(b1-2)Man(a1-6)]Man(b1-4)GlcNAc(b1-4)GlcNAc
# Outline: as §1
# [24] = biological target: GlcNAc(b1-2)[GlcNAc(b1-4)]Man(a1-3)[GlcNAc(b1-2)Man(a1-6)]Man(b1-4)GlcNAc(b1-4)GlcNAc
# Outline: as §1
# GlcNAc(b1-3)Fuc = biological target: GlcNAc(b1-3)Fuc
# Outline: as §1
# [25] = biological target: Man(a1-2)Man(a1-3)[Man(a1-2)Man(a1-6)]Man(a1-6)[Man(a1-2)Man(a1-2)Man(a1-3)]Man
# Outline: as §1
# [26] = biological target: Neu5Ac(a2-3)Gal(b1-3)[Fuc(a1-4)]GlcNAc(b1-3)Gal(b1-3)[Fuc(a1-4)]GlcNAc
# Outline: as §1
# [27] = biological target: Neu5Ac(a2-3)Gal(b1-4)GlcNAc(b1-3)Gal(b1-4)[Fuc(a1-3)]GlcNAc
# Outline: as §1
# Neu5Ac(a2-3)GalNAc = biological target: Neu5Ac(a2-3)GalNAc
# Outline: as §1
# [28] = biological target: Neu5Ac(a2-6)Gal(b1-4)GlcNAc(b1-2)Man(a1-3)[GlcNAc(b1-4)][Neu5Ac(a2-6)Gal(b1-4)GlcNAc(b1-2)Man(a1-6)]Man(b1-4)GlcNAc(b1-4)GlcNAc
# Outline: as §1
# [29] = biological target: Neu5Ac(a2-6)Gal(b1-4)GlcNAc(b1-2)Man(a1-6)[Gal(b1-4)GlcNAc(b1-2)Man(a1-3)]Man(b1-4)GlcNAc(b1-4)GlcNAc
# Outline: as §1
# [30] = biological target: Neu5Ac(a2-6)Gal(b1-4)GlcNAc(b1-2)Man(a1-6)[GlcNAc(b1-2)Man(a1-3)]Man(b1-4)GlcNAc(b1-4)GlcNAc
# Outline: as §1
# [31] = biological target: Neu5Ac(a2-6)Gal(b1-4)GlcNAc(b1-2)Man(a1-6)[Man(a1-3)]Man(b1-4)GlcNAc(b1-4)GlcNAc
# Outline: as §1
# [32] = biological target: Neu5Ac(a2-6)Gal(b1-4)GlcNAc(b1-6)GalNAc
# Outline: as §1
# [33] = biological target: Neu5Ac(a2-8)Neu5Ac(a2-8)Neu5Ac
# Outline: as §1
# [34] = biological target: Neu5Ac9Ac(a2-6)Gal(b1-4)GlcNAc
# Outline: as §1
binder,measurement,setting,value
B1,glycan array binding signal (z-score),[1],4.07
same,glycan array binding signal (z-score),[2],-0.244
same,glycan array binding signal (z-score),[3],-0.242
same,glycan array binding signal (z-score),[4],-0.249
same,glycan array binding signal (z-score),[5],1.03
same,glycan array binding signal (z-score),Fuc(a1-2)Gal(b1-4)GlcNAc,-0.242
same,glycan array binding signal (z-score),[6],2.51
same,glycan array binding signal (z-score),[7],-0.238
same,glycan array binding signal (z-score),[8],-0.238
same,glycan array binding signal (z-score),[9],3.82
same,glycan array binding signal (z-score),[10],-0.248
same,glycan array binding signal (z-score),[11],-0.233
same,glycan array binding signal (z-score),[12],-0.24
same,glycan array binding signal (z-score),[13],6.61
same,glycan array binding signal (z-score),[14],5.29
same,glycan array binding signal (z-score),[15],5.63
same,glycan array binding signal (z-score),[16],-0.24
same,glycan array binding signal (z-score),Gal(b1-4)Gal,-0.24
same,glycan array binding signal (z-score),[17],-0.241
same,glycan array binding signal (z-score),[18],4.25
same,glycan array binding signal (z-score),[19],-0.106
same,glycan array binding signal (z-score),[20],5.87
same,glycan array binding signal (z-score),[21],-0.239
same,glycan array binding signal (z-score),GalNAc6S(b1-4)GlcNAc,-0.252
same,glycan array binding signal (z-score),GlcA(b1-6)Gal,-0.239
same,glycan array binding signal (z-score),[22],-0.239
same,glycan array binding signal (z-score),[23],5.92
same,glycan array binding signal (z-score),[24],7.33
same,glycan array binding signal (z-score),GlcNAc(b1-3)Fuc,-0.246
same,glycan array binding signal (z-score),[25],-0.246
same,glycan array binding signal (z-score),[26],-0.24
same,glycan array binding signal (z-score),[27],-0.242
same,glycan array binding signal (z-score),Neu5Ac(a2-3)GalNAc,-0.243
same,glycan array binding signal (z-score),[28],-0.251
same,glycan array binding signal (z-score),[29],3.9
same,glycan array binding signal (z-score),[30],5.95
same,glycan array binding signal (z-score),[31],0.262
same,glycan array binding signal (z-score),[32],-0.236
same,glycan array binding signal (z-score),[33],-0.249
same,glycan array binding signal (z-score),[34],-0.245
